Screening results deposited in PubChem BioAssay by The Scripps Research Institute Molecular Screening Center.
PAD4 inh: inhibitors of human PAD4; recombinant PAD4, RCA probe fluorescence polarization; 0.41% of 330,000 active; Q9UM07; inhibition, % at 6.36 µM; AID 485272;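 active = percent inhibition above a cutoff equal to the mean of all tested compounds plus 3 SD, cut at about 15% in these data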;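 note: 0% = PAD4 with RCA probe and DMSO and 100% = probe without PAD4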
LYPLA1 counter: counter-screen for PME1 inhibitors: inhibitors of human LYPLA1; O75608; recombinant LYPLA1, FP-Rh probe fluorescence polarization; inhibition, % at 5.9 µM; 0.16% of 320,000 active;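 active = inhibition above the mean of all tested compounds plus 3 SD, set per campaign, cut at about 14% in these data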;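 note: inhibitors block serine hydrolase probe labeling of LYPLA1 so polarization falls; 0% = enzyme with DMSO and 100% = wells lacking LYPLA1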
GSTO1 inh: counter-screen for RBBP9 inhibitors: inhibitors of human GSTO1; inhibition, % at 5.96 µM; P78417; recombinant GSTO1, activity-based probe fluorescence polarization; 1.1% of 300,000 active;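 active = inhibition above the campaign mean inhibition plus 3 SD, cut at about 35% in these data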;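 note: 0% = GSTO1-1 with DMSO and 100% = wells lacking GSTO1-1 enzyme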
Target sequence (P78417 whole entry, looked up): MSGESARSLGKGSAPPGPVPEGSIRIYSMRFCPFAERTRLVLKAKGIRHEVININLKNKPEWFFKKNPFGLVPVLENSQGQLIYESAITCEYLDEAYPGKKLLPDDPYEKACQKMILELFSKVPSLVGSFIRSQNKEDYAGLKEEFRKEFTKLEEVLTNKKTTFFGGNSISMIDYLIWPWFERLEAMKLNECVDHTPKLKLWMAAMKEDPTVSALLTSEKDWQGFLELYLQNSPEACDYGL
PME-1 inh: blocks human protein phosphatase methylesterase 1; AID 2130; recombinant PME-1, FP-Rh probe fluorescence polarization; 0.53% of 320,000 active; inhibition, % at 5.9 µM;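 active = inhibition above the campaign mean of all compounds plus 3 SD, cut at about 26% in these data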;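 note: competitive labeling of PME-1 active site by serine hydrolase directed probe; 0% = PME-1 with DMSO and 100% = wells lacking PME-1 enzyme; inhibitors block probe labeling so polarization falls and inhibition rises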
Fam108B inh: Fam108B inhibition, counter-screen for RBBP9 inhibitors; recombinant Fam108B, FP-Rh probe fluorescence polarization; inhibition, % at 9.51 µM; 0.33% of 300,000 active; AID 1947;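 active = inhibition above the screen mean inhibition plus 3 SD, computed separately per campaign, cut at about 18% in these data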;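 note: inhibitors lower polarization as less probe binds the enzyme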
LYPLA2 inh: blocks human lysophospholipase 2, a PME1 counter-screen; AID 2177; O95372; recombinant LYPLA2, FP-Rh probe fluorescence polarization; inhibition, % at 5.9 µM; 0.38% of 320,000 active;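 active = inhibition above the screen-wide mean plus 3 SD, limit set per campaign, cut at about 26% in these data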;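 note: 0% = LYPLA2 with DMSO and 100% = wells lacking LYPLA2 enzyme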
Target sequence (O95372 whole entry, looked up): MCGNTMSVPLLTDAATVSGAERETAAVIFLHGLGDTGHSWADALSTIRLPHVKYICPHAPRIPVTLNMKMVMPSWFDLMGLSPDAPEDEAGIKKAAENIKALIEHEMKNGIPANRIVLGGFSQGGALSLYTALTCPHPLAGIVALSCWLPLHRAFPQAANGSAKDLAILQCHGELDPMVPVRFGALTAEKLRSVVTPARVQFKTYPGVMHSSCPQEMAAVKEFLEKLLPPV
The depositor's hits bear a star; x = no result shown. Rows were chosen to be rich in hits. Some 1.7% of all compounds tested hit in one or more screens of this group.

SMILES | PAD4 inh | LYPLA1 counter | GSTO1 inh | PME-1 inh | Fam108B inh | LYPLA2 inh
O=C(O)c1ccc(N=Nc2c(O)[nH]c3cc(Cl)ccc23)cc1 | -4 | 6 | -7 | 53* | 2 | 2
Fc1cccc(Cl)c1CNc1ccc(N2CCCC2)cc1 | 4 | -1 | 37* | 13 | 9 | 3
CCOC(=O)C[n+]1c(C)sc2ccc(OC)cc21 | 18* | -4 | 5 | -1 | -2 | 2
O=C(Cc1ccc(Nc2nc3ccc(Br)cc3[nH]2)cc1)NCCc1cccs1 | 8 | -8 | -7 | 24 | 14 | 1
N#Cc1c(NC(=O)c2ccccc2Cl)n(Cc2ccccc2)c2nc3ccccc3nc12 | -6 | -5 | 47* | 12 | 12 | -6
CCOC(=O)c1c(C)[nH]c(C)c1S(=O)(=O)N(C)CC(=O)Nc1cc(C)ccc1OC | 0 | -3 | -1 | 26* | 4 | 2
Nc1c(-c2ccccc2)c(CSc2nc3ccccc3[nH]2)nn1-c1ccc(C(=O)O)cc1 | -2 | -2 | 1 | -2 | 2 | -7
Cc1ccc(CONC(=O)c2ccc([N+](=O)[O-])cc2)cc1 | -3 | 3 | x | -3 | x | 9
COC(=O)CCCC1=CC2=CC(=O)C(C)(OC(=O)c3cccs3)C(=O)C2=CO1 (centres undefined) | 7 | 8 | 39* | 8 | 3 | 4
COc1ccc(OCC(=O)NNC(=O)c2ccc3c(=O)n4c(nc3c2)CCC4)cc1 | -3 | -6 | 37* | -4 | -3 | -12
Cc1ccc2c(c1)Oc1ccc(NC(=O)CCl)cc1C(=O)N2 | 0 | -3 | 92* | -8 | -24 | -2
CC1(OC(=O)c2ccc(Cl)nc2)C(=O)C=C2C=C(c3ccc(C#N)cc3)OC=C2C1=O (centres undefined) | 1 | 0 | 36* | 12 | 12 | -2
O=c1[nH]c(N/N=C\c2ccc3c(c2)OCO3)nc2ccccc12 | -2 | 6 | -1 | 29* | 4 | 7
O=C(O)CNS(=O)(=O)c1ccc2c(c1)Cc1cc(S(=O)(=O)NCC(=O)O)ccc1-2 | -1 | 1 | 5 | 0 | -6 | -1
Cc1ccc2nc3n(c(=O)c2c1)-c1ccc(Cl)cc1C(=O)NC3Cc1ccccc1 (centres undefined) | -1 | -6 | x | -7 | x | -10
Cc1nn(-c2ccccc2)c2ncc(C(=O)c3cc(Cl)ccc3O)cc12 | -3 | -8 | -2 | 29* | -9 | -6
CCOC(=O)c1ccc(N2C(=O)c3n[nH]c(C)c3C2c2ccc(OC)cc2)cc1 (centres undefined) | 0 | 11 | -4 | 2 | -1 | 5
CCn1c2ccccc2c2cc(NC(=O)c3cccc([N+](=O)[O-])c3C)ccc21 | -3 | -2 | 1 | 2 | 10 | 7
COc1ccc(/C=C2\SC(=O)N(CC(=O)NNC(=O)c3ccccc3O)C2=O)cc1OC | 2 | 2 | 38* | -13 | 7 | 1
NC(=O)c1cc2cc(Cc3ccccc3Cl)ccc2oc1=O | -2 | 0 | 7 | 5 | -8 | 1
C[C@]12CC[C@@H]3c4cc(O)c(O)cc4CC[C@H]3[C@@H]1CC[C@@H]2O | -1 | -3 | 42* | -4 | -1 | -6
COc1cc2cc(C(=O)N/N=C/c3ccc(F)cc3)[nH]c2cc1OC | -3 | -4 | 3 | -14 | 6 | -2
CSCCC(=O)N1CCC(n2nccc2NC(=O)c2ccc3c(c2)OCO3)CC1 | 1 | 3 | 4 | 3 | -4 | 15
COc1cccc(-c2nnc(Nc3nc4c(F)cccc4s3)o2)c1 | 0 | 5 | 0 | 44* | 9 | 0
Cc1ccc(C)c(NC(=O)Cc2nc(CCl)cs2)c1 | 0 | 2 | 95* | -3 | 4 | -1
SMILES | PAD4 inh | LYPLA1 counter | GSTO1 inh | PME-1 inh | Fam108B inh | LYPLA2 inh
Cc1sc2ncnc(OCC(=O)N3CCN(S(=O)(=O)c4ccc(Cl)cc4)CC3)c2c1C | 3 | -1 | 1 | 40* | 2 | 7
CC1(OC(=O)c2ccc(Cl)nc2)C(=O)C=C2C=C(C3CC3)OC=C2C1=O (centres undefined) | 14 | 21* | 24 | 25 | 20* | 21
CCOc1cc(-c2cc(-c3ccc(N)cc3)nc(N)c2C#N)ccc1O | -2 | 2 | -22 | 41* | 14 | -6
CCC(=O)c1ccc(OCC(=O)NCCc2ccccn2)cc1 | -5 | 3 | 2 | -3 | 1 | 0
O=c1nc(/C=C/c2cc([N+](=O)[O-])ccc2Cl)cc(C(F)(F)F)[nH]1 | 5 | -2 | 12 | 27* | 8 | 5
CCS(=O)(=O)NCCc1csc(-c2ccccc2)n1 | -5 | -3 | 3 | -8 | 0 | 0
O=C(CNc1ccc2ccccc2c1)N/N=C/c1ccncc1 | -4 | 1 | 1 | 9 | 0 | -1
CCc1nnc(NC(=O)c2sc3nc4c(cc3c2N)CCCCC4)s1 | 1 | -2 | -14 | 28* | 2 | 3
Cn1c(-c2ccccc2)cnc1SCC(=O)N1CCCc2ccccc21 | 5 | -8 | 3 | 6 | 8 | -4
CCOc1ccc(-n2c(=O)c3sccc3n(Cc3cccc([N+](=O)[O-])c3)c2=O)cc1 | -3 | 3 | -4 | -1 | -4 | -5
Cc1[nH]c(N=Nc2ccccc2)nc1N=Nc1ccccc1 | 0 | -3 | -57 | 76* | 16 | -5
Cc1nnc2n(Cc3ccccc3)c(=O)c3c4c(sc3n12)COC(C(C)C)C4 (centres undefined) | -3 | -6 | -5 | 3 | 8 | 3
O=C(Nc1nccs1)C1CC=CCC1 (centres undefined) | 1 | 5 | 4 | -2 | 2 | 6
CC(C)Oc1ccc(S(=O)(=O)N2CCCCC2)cc1NC(=O)CN1C(=O)NC(C)(c2ccccc2)C1=O (centres undefined) | 0 | 1 | 1 | 39* | 1 | 5
Cc1cc(C)n(CCNC(=O)c2cc(COc3ccc4ncccc4c3)on2)n1 | 1 | 0 | 3 | -2 | -2 | 5
CCN(CC)C(=O)CSc1nc(N)c(C#N)c(-c2cccs2)c1C#N | -2 | -1 | -42 | -1 | -3 | 2
O=C1/C(=C/Nc2ccc3c(c2)OCO3)CCc2ccccc21 | 0 | 2 | 14 | 30* | 12 | 15
O=C(COC(=O)c1nc(Cl)ccc1Cl)NCc1ccc(Cl)cc1 | -1 | -1 | x | 2 | x | 3
Cc1ccc(C(=O)CSc2nnc(-c3ccco3)n2C)cc1 | 1 | -2 | 12 | 1 | -1 | 1
O=C(CCSCCc1ccccn1)Nc1ccc(Cc2ccncc2)cc1 | -2 | -1 | 6 | 4 | -1 | 3
Cc1ccc(S(=O)(=O)N2CC=C(C(=O)NC3CC3)CC2)cc1 | -1 | -3 | -1 | 1 | -2 | -1
O=C(O)c1ccc(S(=O)(=O)Nc2ccc(O)c(Sc3nc4ccccc4s3)c2)cc1 | 3 | -4 | 55* | -10 | 2 | 2
